{
  "source": "the supplement of paper PMC10849652",
  "note": "Targets with a hit are over-represented here; the source holds about 8,800 in all. About 0.5% of all pairs of compound and target were hits. Unmarked numbers belong to inactive results.",
  "data": [
    {"compound": "Cc1nc(Nc2ncc(C(=O)Nc3c(C)cccc3Cl)s2)cc(N2CCN(CCO)CC2)n1 [dasatinib]", "assay": "log2 fold change, soluble protein after heating vs DMSO (PISA); higher = thermal stabilisation; K562 lysate, 10 uM; active = over 0.2 and 3.5 SD of the protein, either way, in both replicates (recomputed)", "how_it_was_run": "(§1)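 Quantification was by TMTpro 16plex LC-MS/MS with equalised channel sums, applied to the supernatant after 21,000xg for 90 min. Samples were crude K562 extract at 1 mg/mL protein in PBS pH 7.4 with 1 mM MgCl2, treated with 10 μM compound for 30 min, heated for 3 min across 48°C-58°C, pooled and brought to 0.5% NP-40 at 4°C. Values are log-two fold changes in thermal stability relative to solvent controls, from duplicates.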", "values": [
      {"target": "SLC11A2 isoform 3 (UniProt P49281)", "log2 fold change": 0.07},
      {"target": "SLC12A6 (UniProt Q9UHW9)", "log2 fold change": 0.024},
      {"target": "TAF9 (UniProt Q16594)", "sequence (Q16594 whole entry, looked up)": "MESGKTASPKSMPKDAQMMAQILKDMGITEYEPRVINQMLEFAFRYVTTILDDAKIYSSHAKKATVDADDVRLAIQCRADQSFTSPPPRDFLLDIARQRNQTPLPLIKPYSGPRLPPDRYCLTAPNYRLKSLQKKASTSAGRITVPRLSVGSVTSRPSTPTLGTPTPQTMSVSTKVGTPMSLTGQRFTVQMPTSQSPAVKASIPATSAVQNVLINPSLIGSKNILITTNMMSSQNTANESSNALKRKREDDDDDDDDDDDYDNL", "log2 fold change": -0.017},
      {"target": "SKA1 (UniProt Q96BD8)", "sequence (Q96BD8 whole entry, looked up)": "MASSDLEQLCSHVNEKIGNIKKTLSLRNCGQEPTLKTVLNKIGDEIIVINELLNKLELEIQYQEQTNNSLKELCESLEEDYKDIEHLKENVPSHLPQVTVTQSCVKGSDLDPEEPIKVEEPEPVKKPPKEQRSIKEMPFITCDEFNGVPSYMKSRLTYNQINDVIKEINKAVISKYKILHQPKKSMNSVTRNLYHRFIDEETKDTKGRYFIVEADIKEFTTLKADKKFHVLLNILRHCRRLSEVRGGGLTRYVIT", "log2 fold change": -0.034},
      {"target": "SMTN isoform 6 (UniProt P53814)", "log2 fold change": -0.055},
      {"target": "SHC1 isoform 6 (UniProt P29353)", "log2 fold change": 0.046},
      {"target": "SPIRE1 (UniProt Q08AE8)", "log2 fold change": 0.037},
      {"target": "SNW1 (UniProt Q13573)", "log2 fold change": 0.024},
      {"target": "SLC25A32 (UniProt Q9H2D1)", "sequence (Q9H2D1 whole entry, looked up)": "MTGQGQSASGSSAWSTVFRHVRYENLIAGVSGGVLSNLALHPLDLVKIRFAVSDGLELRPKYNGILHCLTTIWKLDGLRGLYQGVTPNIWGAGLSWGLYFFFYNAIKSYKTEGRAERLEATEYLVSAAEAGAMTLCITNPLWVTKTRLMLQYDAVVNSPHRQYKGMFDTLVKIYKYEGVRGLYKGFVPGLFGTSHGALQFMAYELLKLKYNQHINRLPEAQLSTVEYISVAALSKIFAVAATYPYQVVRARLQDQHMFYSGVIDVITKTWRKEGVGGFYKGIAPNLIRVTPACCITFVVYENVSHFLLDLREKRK", "log2 fold change": 0.011},
      {"target": "TARBP2 (UniProt Q15633)", "log2 fold change": -0.038},
      {"target": "SYNE2 isoform 2 (UniProt Q8WXH0)", "log2 fold change": 0.032},
      {"target": "SMG5 (UniProt Q9UPR3)", "log2 fold change": 0.003},
      {"target": "SH3GL3 isoform 3 (UniProt Q99963)", "log2 fold change": -0.067},
      {"target": "STAU1 (UniProt O95793)", "sequence (O95793 whole entry, looked up)": "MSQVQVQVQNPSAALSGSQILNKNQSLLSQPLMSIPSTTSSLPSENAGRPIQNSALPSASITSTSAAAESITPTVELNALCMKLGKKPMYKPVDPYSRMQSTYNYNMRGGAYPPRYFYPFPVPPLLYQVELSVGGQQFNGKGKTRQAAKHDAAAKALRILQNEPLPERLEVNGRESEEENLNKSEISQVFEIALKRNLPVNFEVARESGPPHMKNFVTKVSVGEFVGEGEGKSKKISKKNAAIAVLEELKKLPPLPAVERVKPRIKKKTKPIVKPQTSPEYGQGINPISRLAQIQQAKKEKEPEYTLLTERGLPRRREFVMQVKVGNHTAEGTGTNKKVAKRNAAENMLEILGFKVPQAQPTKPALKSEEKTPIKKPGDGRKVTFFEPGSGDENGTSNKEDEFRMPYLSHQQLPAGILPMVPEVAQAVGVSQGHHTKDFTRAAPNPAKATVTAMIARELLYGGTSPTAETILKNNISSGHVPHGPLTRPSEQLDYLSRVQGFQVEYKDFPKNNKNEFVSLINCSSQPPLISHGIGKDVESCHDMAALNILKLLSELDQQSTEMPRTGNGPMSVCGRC", "log2 fold change": -0.004},
      {"target": "SMARCAD1 isoform 2 (UniProt Q9H4L7)", "log2 fold change": -0.033},
      {"target": "SLC25A36 (UniProt Q96CQ1)", "sequence (Q96CQ1 whole entry, looked up)": "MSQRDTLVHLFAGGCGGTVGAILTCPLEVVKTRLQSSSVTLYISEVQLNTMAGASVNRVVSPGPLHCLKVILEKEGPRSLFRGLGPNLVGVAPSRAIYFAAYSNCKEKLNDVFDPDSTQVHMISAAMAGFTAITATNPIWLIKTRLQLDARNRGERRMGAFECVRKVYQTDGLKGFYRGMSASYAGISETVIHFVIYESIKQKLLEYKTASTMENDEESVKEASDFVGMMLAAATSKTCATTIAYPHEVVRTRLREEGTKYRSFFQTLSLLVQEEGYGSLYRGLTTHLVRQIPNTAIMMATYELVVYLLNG", "log2 fold change": 0.012},
      {"target": "SMARCA4 (UniProt P51532)", "log2 fold change": -0.042},
      {"target": "SP1 (UniProt P08047)", "sequence (P08047 whole entry, looked up)": "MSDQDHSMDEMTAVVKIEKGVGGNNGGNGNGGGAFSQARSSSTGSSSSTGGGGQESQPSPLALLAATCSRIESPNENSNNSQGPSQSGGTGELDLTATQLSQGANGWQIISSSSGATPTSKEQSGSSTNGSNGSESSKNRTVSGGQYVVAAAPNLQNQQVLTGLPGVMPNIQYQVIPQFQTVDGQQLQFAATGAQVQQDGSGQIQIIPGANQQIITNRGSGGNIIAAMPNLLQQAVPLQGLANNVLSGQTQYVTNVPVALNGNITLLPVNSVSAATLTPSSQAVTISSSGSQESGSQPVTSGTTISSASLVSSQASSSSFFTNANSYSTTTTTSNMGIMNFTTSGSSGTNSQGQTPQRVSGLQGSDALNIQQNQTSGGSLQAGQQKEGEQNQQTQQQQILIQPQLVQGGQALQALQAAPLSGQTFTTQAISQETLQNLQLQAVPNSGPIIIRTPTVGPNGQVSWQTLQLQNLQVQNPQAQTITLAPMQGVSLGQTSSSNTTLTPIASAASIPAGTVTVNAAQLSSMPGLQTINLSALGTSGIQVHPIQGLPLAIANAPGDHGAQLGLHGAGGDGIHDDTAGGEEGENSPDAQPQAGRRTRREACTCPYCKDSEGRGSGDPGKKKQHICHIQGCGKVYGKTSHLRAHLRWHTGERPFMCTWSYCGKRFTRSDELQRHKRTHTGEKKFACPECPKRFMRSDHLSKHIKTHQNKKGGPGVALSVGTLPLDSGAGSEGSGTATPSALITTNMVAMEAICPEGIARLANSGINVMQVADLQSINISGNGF", "log2 fold change": -0.028},
      {"target": "SMG1 (UniProt Q96Q15)", "log2 fold change": -0.021},
      {"target": "SPHK1 isoform 2 (UniProt Q9NYA1)", "log2 fold change": -0.007},
      {"target": "SMC1B isoform 3 (UniProt Q8NDV3)", "log2 fold change": -0.004},
      {"target": "SMG7 (UniProt Q92540)", "sequence (Q92540 whole entry, looked up)": "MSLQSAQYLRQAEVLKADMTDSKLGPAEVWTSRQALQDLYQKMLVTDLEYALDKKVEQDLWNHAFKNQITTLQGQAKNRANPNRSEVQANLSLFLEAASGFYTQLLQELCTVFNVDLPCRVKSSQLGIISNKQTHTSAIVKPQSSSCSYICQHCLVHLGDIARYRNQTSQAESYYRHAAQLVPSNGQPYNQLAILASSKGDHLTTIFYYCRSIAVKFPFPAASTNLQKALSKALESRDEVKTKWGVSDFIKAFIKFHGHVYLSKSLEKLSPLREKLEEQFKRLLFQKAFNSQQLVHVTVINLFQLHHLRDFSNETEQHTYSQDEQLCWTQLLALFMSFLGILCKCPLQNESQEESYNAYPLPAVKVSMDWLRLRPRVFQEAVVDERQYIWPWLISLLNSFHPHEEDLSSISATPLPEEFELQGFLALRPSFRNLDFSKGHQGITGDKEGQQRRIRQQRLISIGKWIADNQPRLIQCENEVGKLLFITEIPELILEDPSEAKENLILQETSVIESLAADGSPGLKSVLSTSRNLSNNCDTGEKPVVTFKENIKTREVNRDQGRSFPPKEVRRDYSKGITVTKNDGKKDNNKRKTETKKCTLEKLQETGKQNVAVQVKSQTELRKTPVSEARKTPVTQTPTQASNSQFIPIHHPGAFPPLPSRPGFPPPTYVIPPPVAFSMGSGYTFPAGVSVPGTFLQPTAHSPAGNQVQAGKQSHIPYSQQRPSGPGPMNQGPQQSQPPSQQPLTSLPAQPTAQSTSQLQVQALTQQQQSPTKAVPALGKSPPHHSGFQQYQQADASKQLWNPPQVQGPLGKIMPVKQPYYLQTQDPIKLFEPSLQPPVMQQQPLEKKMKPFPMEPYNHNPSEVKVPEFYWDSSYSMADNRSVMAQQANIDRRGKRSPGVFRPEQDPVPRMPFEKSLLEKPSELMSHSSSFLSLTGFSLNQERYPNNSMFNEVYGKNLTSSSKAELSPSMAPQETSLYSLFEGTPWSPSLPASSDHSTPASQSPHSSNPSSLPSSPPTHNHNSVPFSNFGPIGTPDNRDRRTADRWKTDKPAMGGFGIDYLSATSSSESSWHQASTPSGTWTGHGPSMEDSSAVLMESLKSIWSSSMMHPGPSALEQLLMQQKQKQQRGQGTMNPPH", "log2 fold change": 0.003},
      {"target": "SLC25A38 (UniProt Q96DW6)", "sequence (Q96DW6 whole entry, looked up)": "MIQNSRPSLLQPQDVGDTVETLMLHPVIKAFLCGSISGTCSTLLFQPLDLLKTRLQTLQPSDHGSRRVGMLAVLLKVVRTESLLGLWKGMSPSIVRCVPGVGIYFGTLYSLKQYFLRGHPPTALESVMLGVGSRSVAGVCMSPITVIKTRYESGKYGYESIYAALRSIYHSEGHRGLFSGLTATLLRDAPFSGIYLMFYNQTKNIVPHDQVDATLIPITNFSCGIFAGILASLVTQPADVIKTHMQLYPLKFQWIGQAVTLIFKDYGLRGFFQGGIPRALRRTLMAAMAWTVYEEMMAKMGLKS", "log2 fold change": 0.015},
      {"target": "SMC3 (UniProt Q9UQE7)", "log2 fold change": 0.024},
      {"target": "SVIP (UniProt Q8NHG7)", "sequence (Q8NHG7 whole entry, looked up)": "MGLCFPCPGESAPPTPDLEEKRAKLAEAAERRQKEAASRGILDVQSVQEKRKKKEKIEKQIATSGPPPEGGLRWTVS", "log2 fold change": -0.066},
      {"target": "STK24 (UniProt B4DR80)", "log2 fold change": 0.092},
      {"target": "SPC25 (UniProt Q9HBM1)", "sequence (Q9HBM1 whole entry, looked up)": "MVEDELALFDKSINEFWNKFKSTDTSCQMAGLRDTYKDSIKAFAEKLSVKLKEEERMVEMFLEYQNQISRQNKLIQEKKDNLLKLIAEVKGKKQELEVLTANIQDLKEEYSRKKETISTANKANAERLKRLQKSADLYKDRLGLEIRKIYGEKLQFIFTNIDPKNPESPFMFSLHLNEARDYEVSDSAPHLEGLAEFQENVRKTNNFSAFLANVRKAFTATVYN", "log2 fold change": 0.002},
      {"target": "SPATS2 (UniProt Q86XZ4)", "log2 fold change": -0.073},
      {"target": "SLC26A6 (UniProt Q9BXS9)", "log2 fold change": -0.4},
      {"target": "SRP54 (UniProt P61011)", "sequence (P61011 whole entry, looked up)": "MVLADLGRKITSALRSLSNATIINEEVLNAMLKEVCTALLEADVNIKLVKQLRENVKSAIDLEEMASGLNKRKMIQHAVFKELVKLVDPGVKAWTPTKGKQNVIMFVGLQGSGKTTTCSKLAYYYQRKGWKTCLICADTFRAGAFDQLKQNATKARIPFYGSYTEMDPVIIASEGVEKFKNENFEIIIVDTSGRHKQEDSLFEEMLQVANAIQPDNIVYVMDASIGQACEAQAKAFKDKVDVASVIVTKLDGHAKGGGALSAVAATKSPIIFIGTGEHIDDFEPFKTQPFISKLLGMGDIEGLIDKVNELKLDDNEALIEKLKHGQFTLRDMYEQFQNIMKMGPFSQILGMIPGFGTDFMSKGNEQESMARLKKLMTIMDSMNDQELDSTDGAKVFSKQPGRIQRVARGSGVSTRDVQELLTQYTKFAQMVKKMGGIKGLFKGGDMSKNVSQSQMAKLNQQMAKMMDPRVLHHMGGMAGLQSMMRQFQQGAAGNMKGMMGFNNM", "log2 fold change": -0.021},
      {"target": "SSB (UniProt E7ERC4)", "log2 fold change": 0.007},
      {"target": "SSU72 (UniProt Q9NP77)", "sequence (Q9NP77 whole entry, looked up)": "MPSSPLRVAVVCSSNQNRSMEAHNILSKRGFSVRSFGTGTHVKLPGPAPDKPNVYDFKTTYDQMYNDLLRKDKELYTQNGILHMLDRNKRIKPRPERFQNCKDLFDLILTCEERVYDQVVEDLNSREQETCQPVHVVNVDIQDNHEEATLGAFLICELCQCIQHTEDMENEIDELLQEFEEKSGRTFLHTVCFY", "log2 fold change": -0.008}
    ]},
    {"compound": "Cc1ncc(-c2ccnc(Nc3ccc(S(C)(=O)=O)cc3)n2)n1C(C)C", "assay": "log2 fold change, soluble protein after heating vs DMSO (PISA); higher = thermal stabilisation; K562 lysate, 10 uM; active = over 0.2 and 3.5 SD of the protein, either way, in both replicates (recomputed)", "how_it_was_run": "as §1", "values": [
      {"target": "SLC11A2 isoform 3 (UniProt P49281)", "log2 fold change": 0.03},
      {"target": "SLC12A6 (UniProt Q9UHW9)", "log2 fold change": -0.066},
      {"target": "TAF9 (UniProt Q16594)", "log2 fold change": -0.003},
      {"target": "SKA1 (UniProt Q96BD8)", "log2 fold change": 0.023},
      {"target": "SMTN isoform 6 (UniProt P53814)", "log2 fold change": -0.022},
      {"target": "SHC1 isoform 6 (UniProt P29353)", "log2 fold change": -0.02},
      {"target": "SPIRE1 (UniProt Q08AE8)", "log2 fold change": -0.03},
      {"target": "SNW1 (UniProt Q13573)", "log2 fold change": -0.036},
      {"target": "SLC25A32 (UniProt Q9H2D1)", "log2 fold change": 0.043},
      {"target": "TARBP2 (UniProt Q15633)", "log2 fold change": 0.005},
      {"target": "SYNE2 isoform 2 (UniProt Q8WXH0)", "log2 fold change": -0.002},
      {"target": "SMG5 (UniProt Q9UPR3)", "log2 fold change": -0.054},
      {"target": "SH3GL3 isoform 3 (UniProt Q99963)", "log2 fold change": 0.096},
      {"target": "STAU1 (UniProt O95793)", "log2 fold change": -0.002},
      {"target": "SMARCAD1 isoform 2 (UniProt Q9H4L7)", "log2 fold change": -0.005},
      {"target": "SLC25A36 (UniProt Q96CQ1)", "log2 fold change": 0.04},
      {"target": "SMARCA4 (UniProt P51532)", "log2 fold change": -0.019},
      {"target": "SP1 (UniProt P08047)", "log2 fold change": 0.117},
      {"target": "SMG1 (UniProt Q96Q15)", "log2 fold change": 0.038},
      {"target": "SPHK1 isoform 2 (UniProt Q9NYA1)", "log2 fold change": -0.071},
      {"target": "SMC1B isoform 3 (UniProt Q8NDV3)", "log2 fold change": 0.023},
      {"target": "SMG7 (UniProt Q92540)", "log2 fold change": -0.058},
      {"target": "SLC25A38 (UniProt Q96DW6)", "log2 fold change": -0.171},
      {"target": "SMC3 (UniProt Q9UQE7)", "log2 fold change": 0.013},
      {"target": "SVIP (UniProt Q8NHG7)", "log2 fold change": 0.089},
      {"target": "STK24 (UniProt B4DR80)", "log2 fold change": 0.086},
      {"target": "SPC25 (UniProt Q9HBM1)", "log2 fold change": 0.03},
      {"target": "SPATS2 (UniProt Q86XZ4)", "log2 fold change": 0.074},
      {"target": "SLC26A6 (UniProt Q9BXS9)", "log2 fold change": 0.164},
      {"target": "SRP54 (UniProt P61011)", "log2 fold change": 0},
      {"target": "SSB (UniProt E7ERC4)", "log2 fold change": 0.198},
      {"target": "SSU72 (UniProt Q9NP77)", "log2 fold change": -0.028}
    ]},
    {"compound": "Cn1cc(-c2ccc3c(c2)CCN3C(=O)Cc2cccc(C(F)(F)F)c2)c2c(N)ncnc21", "assay": "log2 fold change, soluble protein after heating vs DMSO (PISA); higher = thermal stabilisation; K562 lysate, 10 uM; active = over 0.2 and 3.5 SD of the protein, either way, in both replicates (recomputed)", "how_it_was_run": "as §1", "values": [
      {"target": "SLC11A2 isoform 3 (UniProt P49281)", "log2 fold change": -0.048},
      {"target": "SLC12A6 (UniProt Q9UHW9)", "log2 fold change": -0.003},
      {"target": "TAF9 (UniProt Q16594)", "log2 fold change": 0.021},
      {"target": "SKA1 (UniProt Q96BD8)", "log2 fold change": -0.032},
      {"target": "SMTN isoform 6 (UniProt P53814)", "log2 fold change": 0.031},
      {"target": "SHC1 isoform 6 (UniProt P29353)", "log2 fold change": -0.005},
      {"target": "SPIRE1 (UniProt Q08AE8)", "log2 fold change": 0.025},
      {"target": "SNW1 (UniProt Q13573)", "log2 fold change": -0.015},
      {"target": "SLC25A32 (UniProt Q9H2D1)", "log2 fold change": -0.055},
      {"target": "TARBP2 (UniProt Q15633)", "log2 fold change": -0.056},
      {"target": "SYNE2 isoform 2 (UniProt Q8WXH0)", "log2 fold change": -0.024},
      {"target": "SMG5 (UniProt Q9UPR3)", "log2 fold change": 0.03},
      {"target": "SH3GL3 isoform 3 (UniProt Q99963)", "log2 fold change": -0.007},
      {"target": "STAU1 (UniProt O95793)", "log2 fold change": 0.007},
      {"target": "SMARCAD1 isoform 2 (UniProt Q9H4L7)", "log2 fold change": -0.005},
      {"target": "SLC25A36 (UniProt Q96CQ1)", "log2 fold change": 0.085},
      {"target": "SMARCA4 (UniProt P51532)", "log2 fold change": 0.004},
      {"target": "SP1 (UniProt P08047)", "log2 fold change": -0.019},
      {"target": "SMG1 (UniProt Q96Q15)", "log2 fold change": 0.006},
      {"target": "SPHK1 isoform 2 (UniProt Q9NYA1)", "log2 fold change": 0.025},
      {"target": "SMC1B isoform 3 (UniProt Q8NDV3)", "log2 fold change": 0.016},
      {"target": "SMG7 (UniProt Q92540)", "log2 fold change": 0.03},
      {"target": "SLC25A38 (UniProt Q96DW6)", "log2 fold change": 0.15},
      {"target": "SMC3 (UniProt Q9UQE7)", "log2 fold change": 0.024},
      {"target": "SVIP (UniProt Q8NHG7)", "log2 fold change": -0.013},
      {"target": "STK24 (UniProt B4DR80)", "log2 fold change": -0.005},
      {"target": "SPC25 (UniProt Q9HBM1)", "log2 fold change": 0.046},
      {"target": "SPATS2 (UniProt Q86XZ4)", "log2 fold change": -0.03},
      {"target": "SLC26A6 (UniProt Q9BXS9)", "log2 fold change": -0.154},
      {"target": "SRP54 (UniProt P61011)", "log2 fold change": 0.034},
      {"target": "SSB (UniProt E7ERC4)", "log2 fold change": -0.078},
      {"target": "SSU72 (UniProt Q9NP77)", "log2 fold change": 0.037}
    ]}
  ]
}
